Results filed as inconclusive are left out. Activity calls are given as the source filed them. Rule for the calls: active = hit-call score of the fitted dose curve at least 0.9, where 1 is the maximum; inconclusive = response in the unintended direction; inactive = score below 0.9.
What follows are compounds tested against human Vascular Endothelial Growth Factor Receptor 2 (VEGFR2), KDR (gene 3791) (UniProt P35968) (assay: NVS_ENZ_hVEGFR2: NovaScreen (NVS) Enzymatic Assay for human Vascular Endothelial Growth Factor Receptor 2 (VEGFR2) (AID 2283230)).
How it was run: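 Cell-free recombinant VEGFR2 kinase, fluorescent substrate with electrophoretic mobility-shift separation; read 1 h after dosing. Screened at 25 uM in duplicate, hits to concentration-response up to 50 uM; loss-of-signal versus DMSO.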

Sequence of human Vascular Endothelial Growth Factor Receptor 2 (VEGFR2), KDR (gene 3791) (P35968 whole entry, looked up): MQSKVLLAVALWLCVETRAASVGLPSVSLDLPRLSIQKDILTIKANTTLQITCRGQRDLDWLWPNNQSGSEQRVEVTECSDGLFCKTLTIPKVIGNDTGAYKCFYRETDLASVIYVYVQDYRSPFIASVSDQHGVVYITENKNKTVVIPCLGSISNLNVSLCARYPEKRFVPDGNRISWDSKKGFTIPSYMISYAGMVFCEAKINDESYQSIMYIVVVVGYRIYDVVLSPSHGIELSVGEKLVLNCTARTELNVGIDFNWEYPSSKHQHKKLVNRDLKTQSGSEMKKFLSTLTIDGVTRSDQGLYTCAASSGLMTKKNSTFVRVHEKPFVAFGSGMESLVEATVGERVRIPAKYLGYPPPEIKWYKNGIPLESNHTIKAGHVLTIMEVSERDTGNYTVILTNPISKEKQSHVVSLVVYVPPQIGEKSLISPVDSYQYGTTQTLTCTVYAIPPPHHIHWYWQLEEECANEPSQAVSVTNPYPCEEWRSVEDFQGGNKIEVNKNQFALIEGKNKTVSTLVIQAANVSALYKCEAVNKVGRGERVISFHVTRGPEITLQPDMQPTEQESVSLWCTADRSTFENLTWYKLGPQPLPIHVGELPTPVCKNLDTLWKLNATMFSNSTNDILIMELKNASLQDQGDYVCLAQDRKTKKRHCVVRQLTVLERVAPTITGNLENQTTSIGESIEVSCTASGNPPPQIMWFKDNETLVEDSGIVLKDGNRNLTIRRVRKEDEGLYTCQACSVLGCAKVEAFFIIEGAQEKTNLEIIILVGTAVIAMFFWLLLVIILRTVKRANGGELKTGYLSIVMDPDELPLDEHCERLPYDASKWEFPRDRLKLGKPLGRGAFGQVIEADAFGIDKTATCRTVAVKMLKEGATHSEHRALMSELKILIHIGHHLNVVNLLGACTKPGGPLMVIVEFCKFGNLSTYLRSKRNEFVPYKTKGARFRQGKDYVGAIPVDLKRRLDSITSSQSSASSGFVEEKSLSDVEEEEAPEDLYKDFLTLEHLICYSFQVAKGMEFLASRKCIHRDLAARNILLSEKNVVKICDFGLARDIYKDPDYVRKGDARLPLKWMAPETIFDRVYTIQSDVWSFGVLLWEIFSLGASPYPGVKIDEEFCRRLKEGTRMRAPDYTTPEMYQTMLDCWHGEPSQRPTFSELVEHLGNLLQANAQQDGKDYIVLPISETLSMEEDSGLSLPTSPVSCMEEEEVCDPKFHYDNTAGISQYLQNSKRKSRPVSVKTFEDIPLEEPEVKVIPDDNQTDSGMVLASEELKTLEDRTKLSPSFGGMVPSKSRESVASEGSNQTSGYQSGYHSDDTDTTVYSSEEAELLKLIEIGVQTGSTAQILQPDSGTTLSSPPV

Row | SMILES | outcome | AC50
1 | O=C(O)Cc1cc(I)c(Oc2cc(I)c(O)c(I)c2)c(I)c1 | inactive | –
2 | CCCOc1sc(C(=O)N2CCC(c3cc(CN)ccc3F)CC2)c(C)c1Br | inactive | –
3 | CCN(CC)CCNc1ccc(CNC=O)c2sc3ccc(OC)cc3c(=O)c12 | inactive | –
4 | CC(C)(C)c1ccc(O)c(C(C)(C)C)c1 | inactive | –
5 | CCCCCCCCCCCCc1ccccc1S(=O)(=O)O | – | 39.2 µM (active)
6 | Oc1cc2ccccc2c2ccccc12 | – | 7.7 µM (active)

What follows are compounds tested against sheep Cyclooxygenase-2 (Cox2), PTGS2 (gene 443460) (UniProt P79208) (assay: NVS_ENZ_oCOX2: NovaScreen (NVS) Enzymatic Assay for sheep Cyclooxygenase-2 (Cox2) (AID 2283231)).
How it was run: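 Enzyme extracted from ovine placenta tested cell-free; activity read colorimetrically by absorbance 0.66 hour after dosing. Primary screen in duplicate at 25 uM; hits rerun as concentration series to 50 uM, loss of signal versus DMSO baseline.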

Sequence of sheep Cyclooxygenase-2 (Cox2), PTGS2 (gene 443460) (P79208 whole entry, looked up): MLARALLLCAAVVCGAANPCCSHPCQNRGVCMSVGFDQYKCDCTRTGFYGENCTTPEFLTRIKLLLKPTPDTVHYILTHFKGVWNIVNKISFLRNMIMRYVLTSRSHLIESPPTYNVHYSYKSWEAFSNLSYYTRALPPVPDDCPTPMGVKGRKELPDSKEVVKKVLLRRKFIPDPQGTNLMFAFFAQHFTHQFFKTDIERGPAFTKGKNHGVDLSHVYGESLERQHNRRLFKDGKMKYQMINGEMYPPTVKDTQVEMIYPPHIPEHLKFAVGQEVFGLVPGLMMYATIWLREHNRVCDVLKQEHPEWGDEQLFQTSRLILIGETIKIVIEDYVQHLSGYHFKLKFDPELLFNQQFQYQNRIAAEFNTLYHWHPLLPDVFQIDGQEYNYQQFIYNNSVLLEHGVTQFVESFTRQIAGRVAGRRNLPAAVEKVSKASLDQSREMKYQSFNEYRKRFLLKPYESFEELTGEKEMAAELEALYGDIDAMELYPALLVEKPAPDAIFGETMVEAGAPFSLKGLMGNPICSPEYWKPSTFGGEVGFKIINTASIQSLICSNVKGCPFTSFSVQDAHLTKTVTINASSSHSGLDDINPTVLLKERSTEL

Row | SMILES | outcome | AC50
7 | OC1CCCCC1 | inactive | –
8 | NC(=O)N(O)[C@@H]1C=C[C@H](Oc2cccc(Oc3ccc(F)cc3)c2)C1 | inactive | –
9 | CCCOC(=O)c1ccc(O)cc1 | – | 25 µM (active)

The compounds below were run against rat Constitutive Nitric Oxide Synthase (CNOS), Nos1 (gene 24598) (UniProt P29476) (assay: NVS_ENZ_rCNOS: NovaScreen (NVS) Enzymatic Assay for rat Constitutive Nitric Oxide Synthase (CNOS) (AID 2283236)).
Protocol: NVS_ENZ_rCNOS is a biochemical, single-readout assay that uses extracted gene-proteins from Rat brain membranes in a tissue-based cell-free assay. Measurements were taken 1 hour after chemical dosing in a 96-well plate.NVS_ENZ_rCNOS is one of one assay component(s) measured or calculated from the NVS_ENZ_rCNOS assay. It is designed to make measurements of enzyme activity, a form of enzyme reporter, as detected with scintillation counting signals by Filter-based radiodetection technology.Data from the assay component NVS_ENZ_rCNOS was analyzed into 1 assay endpoint. This assay endpoint, NVS_ENZ_rCNOS, was analyzed in the positive analysis fitting direction relative to DMSO as the negative control and baseline of activity. Using a type of enzyme reporter, loss-of-signal activity can be used to understand changes in the enzymatic activity as they relate to the gene Nos1. Furthermore, this assay endpoint can be referred to as a primary readout, because this assay has produced multiple assay endpoints where this one serves a enzymatic activity function. To generalize the intended target to other relatable targets, this assay endpoint is annotated to the oxidoreductase intended target family, where the subfamily is nitric oxide synthase.
Binding assays used specific radioligands (tritiated, iodinated) with non-radioactive competitive displacement ligands in agonist or antagonist protocols (as indicated) and various reference compounds and inhibitors to titrate specific binding to receptors and transporters. Most enzyme assays (CYPs, kinases, phosphatases, proteases, HDACs) used recombinant protein and specific substrates (fluorescence mostly, some colorimetric and radioactive) and inhibitors, followed by a biochemical separation of substrate and product. All assays for the biochemical HTS were initially run in duplicate at a single concentration (10 uM for CYP450 assays and 25 uM for all others). Assay-chemical combinations meeting a pre-defined threshold (e.g., 30% inhibition and other criteria defined below) were then run in singleton concentration-response format with maximum concentration of 20 uM for CYPs and 50 uM for all others. Each assay was run with positive and negative controls, and concurrent controls on every plate. The follow-up (secondary) screen tested active chemical-pairs in concentration series, as well as a few additional assays not tested in the primary screen, some selected negative inactives, and several cases re-run in the concentration series for confirmatory purposes.

Sequence of rat Constitutive Nitric Oxide Synthase (CNOS), Nos1 (gene 24598) (P29476 whole entry, looked up): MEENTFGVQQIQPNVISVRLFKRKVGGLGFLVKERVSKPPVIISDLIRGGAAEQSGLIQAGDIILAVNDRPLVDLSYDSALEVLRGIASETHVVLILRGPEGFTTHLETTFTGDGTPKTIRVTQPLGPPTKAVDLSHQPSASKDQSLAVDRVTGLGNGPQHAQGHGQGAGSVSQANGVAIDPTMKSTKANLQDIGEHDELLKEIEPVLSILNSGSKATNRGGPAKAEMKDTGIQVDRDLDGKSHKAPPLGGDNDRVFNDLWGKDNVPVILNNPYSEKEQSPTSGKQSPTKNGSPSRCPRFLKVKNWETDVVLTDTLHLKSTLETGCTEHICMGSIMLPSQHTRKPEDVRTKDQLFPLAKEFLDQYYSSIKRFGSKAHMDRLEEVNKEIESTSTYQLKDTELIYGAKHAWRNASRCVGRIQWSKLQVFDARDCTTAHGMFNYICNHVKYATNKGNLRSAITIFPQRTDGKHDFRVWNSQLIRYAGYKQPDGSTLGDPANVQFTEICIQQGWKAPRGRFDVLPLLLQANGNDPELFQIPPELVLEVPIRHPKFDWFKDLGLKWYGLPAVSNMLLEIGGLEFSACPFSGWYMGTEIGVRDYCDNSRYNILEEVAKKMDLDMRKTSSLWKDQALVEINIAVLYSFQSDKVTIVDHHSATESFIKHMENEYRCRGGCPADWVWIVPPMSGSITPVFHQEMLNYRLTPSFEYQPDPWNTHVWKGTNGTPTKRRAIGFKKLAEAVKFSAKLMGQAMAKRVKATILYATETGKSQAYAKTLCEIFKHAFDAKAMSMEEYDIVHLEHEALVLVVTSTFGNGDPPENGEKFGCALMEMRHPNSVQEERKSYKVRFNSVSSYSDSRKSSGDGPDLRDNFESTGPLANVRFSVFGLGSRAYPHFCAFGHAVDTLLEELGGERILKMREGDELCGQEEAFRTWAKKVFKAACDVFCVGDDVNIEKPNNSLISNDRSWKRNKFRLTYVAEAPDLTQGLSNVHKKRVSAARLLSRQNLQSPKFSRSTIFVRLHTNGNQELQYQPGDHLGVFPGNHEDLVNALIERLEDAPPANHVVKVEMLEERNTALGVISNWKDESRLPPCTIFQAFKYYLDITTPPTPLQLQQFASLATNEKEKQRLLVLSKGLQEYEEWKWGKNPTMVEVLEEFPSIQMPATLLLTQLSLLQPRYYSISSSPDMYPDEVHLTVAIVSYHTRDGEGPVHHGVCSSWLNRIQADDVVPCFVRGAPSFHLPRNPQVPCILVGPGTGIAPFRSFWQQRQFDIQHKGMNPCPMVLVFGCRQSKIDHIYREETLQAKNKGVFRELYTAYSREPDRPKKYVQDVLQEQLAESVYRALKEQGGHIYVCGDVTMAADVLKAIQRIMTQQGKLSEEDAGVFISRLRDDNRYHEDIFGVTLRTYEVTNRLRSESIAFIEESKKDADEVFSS

Row | SMILES | outcome | AC50
10 | NC(=O)N1C(=O)C(C(=O)c2cc(Cl)cs2)c2cc(F)c(Cl)cc21 (stereo not given) | inactive | –
11 | CCCOc1sc(C(=O)N2CCC(c3cc(CN)ccc3F)CC2)c(C)c1Br | inactive | –
12 | CCc1ccc(CCOc2ccc(CC3SC(=O)NC3=O)cc2)nc1 (stereo not given) | – | 4.25 µM (active)
13 | c1ccc2c(c1)ccc1ccccc12 | – | 1.16 µM (active)
14 | CC(C)CCCCCCOC(=O)CCCCC(=O)OCCCCCCC(C)C | inactive | –
15 | CN1CCN(c2ccccc2/C=C2\SCCN(c3ccc(Cl)c(Cl)c3)C2=O)CC1 | inactive | –
